Hits are enriched below; roughly 4.6% of the tested compounds scored in any of these assays.
TRHR ag – agonists of human TRH receptor; activation, % at 2 µM; actives 0.18% (n = 360,000); TRHR cells, calcium flux fluo-8, FDSS agonist mode
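TRHR-expressing cells loaded with fluo-8 calcium dye; 23 nL library compound pin-transferred, kinetic FDSS fluorescence (Ex 480/Em 530) recorded about 180 s for agonist-induced calcium release, before a 10 nM TRH EC20 addition for potentiator mode.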
D1 ag – human D1 receptor agonism | P21728 | HEK293 T-REx D1 cells, calcium flux, agonist mode | activation, % at 2 µM | actives 1% (n = 360,000)
Target sequence (P21728 whole entry, looked up): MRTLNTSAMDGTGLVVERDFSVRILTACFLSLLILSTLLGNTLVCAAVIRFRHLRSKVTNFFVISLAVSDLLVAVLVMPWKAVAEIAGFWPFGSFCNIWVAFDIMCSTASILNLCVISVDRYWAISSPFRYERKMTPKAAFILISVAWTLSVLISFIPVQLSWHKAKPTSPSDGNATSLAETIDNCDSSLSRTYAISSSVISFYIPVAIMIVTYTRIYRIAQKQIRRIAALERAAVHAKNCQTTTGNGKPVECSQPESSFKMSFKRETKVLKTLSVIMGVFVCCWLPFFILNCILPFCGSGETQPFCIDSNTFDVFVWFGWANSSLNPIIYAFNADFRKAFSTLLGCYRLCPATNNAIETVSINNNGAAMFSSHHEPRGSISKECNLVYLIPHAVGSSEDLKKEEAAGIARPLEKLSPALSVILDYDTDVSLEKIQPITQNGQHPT
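Inducible HEK293 T-REx D1 cells, force-coupled to calcium signalling, were plated at 4000 cells/well with tetracycline and held overnight at 30 C. After no-wash calcium dye loading, compound-evoked calcium rise over 180 s flagged agonists.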
TRHR PAM – allosteric enhancers of human TRH receptor. enhancement, % at 2 µM. AID 493056. TRHR cells, fluo-8 calcium fluorescence, EC20 TRH enhancement. actives 0.66% (n = 360,000); in the data active = enhancement above about 30%
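Enhancer read-out: after compound pinning and an initial kinetic agonist-mode read, an EC20 of TRH (10 nM final) was injected and fluo-8 calcium signal (Ex 480/Em 530) followed at 1 s/cycle for 100 cycles in TRHR-expressing cells.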
D1 PAM – enhances dopamine response at the human D1 receptor | P21728 | HEK293 TREx D1 cells, calcium flux, dopamine EC20 potentiation | potentiation, % at 10 µM | actives 0.036% (n = 360,000); in the data active = potentiation above about 30%
D1 antagonist – human D1 dopamine receptor antagonism | P21728 | HEK293 TREx D1 cells, calcium flux, dopamine EC80; active compounds read low | activity change, negative = inhibition, % at 10 µM | actives 3.2% (n = 360,000) | AID 504652; in the data active = activity change below about -30%
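Antagonism measured as reduced calcium response to an EC80 dopamine addition following 180 s compound pre-read; cells were inducible HEK293 Trex D1 plated overnight at 30 C, read kinetically at 1 cycle/sec.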
Hits are given with their value; ! = not active in a repeat. Cut-off read from the data, not from the text of the source, unless noted: active = activation above about 30%; inactive = the rest.

`CCOc1ccc(CCNC(=O)CCSCc2ccc(Cl)cc2)cc1OCC` gave TRHR ag inactive, D1 ag inactive, TRHR PAM inactive, D1 PAM inactive and D1 antagonist inactive.
`Cc1cc(=O)[nH]c2nnc(SCCC(C)C)n12` gave TRHR ag inactive, D1 ag inactive, TRHR PAM inactive and D1 PAM inactive.
Screening CNC(=O)c1ccccc1NC(=O)C1CC(=O)N(C(C)C)C1 (stereo not given) returned TRHR ag inactive, D1 ag inactive, TRHR PAM 37, D1 PAM inactive and D1 antagonist inactive.
`COC(=O)c1c(-c2cccs2)csc1NC(=O)COc1ccc(C(C)C)cc1` gave TRHR ag inactive, D1 ag inactive, TRHR PAM inactive, D1 PAM inactive and D1 antagonist inactive.
C/C(=C/CCC(C)[C@H]1CC[C@@]2(C)C3=C(CC[C@]12C)[C@@]1(C)CCC(=O)C(C)(C)[C@@H]1CC3)C(=O)O (stereo not given in full) was read as TRHR ag inactive, D1 ag inactive, TRHR PAM inactive, D1 PAM inactive and D1 antagonist -34.
`CCOc1ccc(Sc2cc(C(=O)NCCCOC)c3ccccc3n2)cc1` gave TRHR ag inactive, D1 ag inactive, TRHR PAM inactive, D1 PAM inactive and D1 antagonist inactive.
For O=C(CSCc1ccc(Cl)cc1)Nc1cccc(C(=O)O)c1 the results were TRHR ag inactive, D1 ag inactive, TRHR PAM 37.6, D1 PAM inactive and D1 antagonist inactive.
`Cc1c(C(=O)N2CCOCC2)sc2ncn(CC(=O)N3CCC(C)CC3)c(=O)c12` gave TRHR ag inactive, D1 ag inactive, TRHR PAM inactive, D1 PAM inactive and D1 antagonist inactive.
`O=C(N/N=C/c1sc(N2CCOCC2)nc1-c1ccccc1)c1ccccc1Cl` gave TRHR ag inactive, D1 ag inactive, TRHR PAM inactive, D1 PAM inactive and D1 antagonist inactive.
CC(=O)N1CCn2c3c(c4cc(C)ccc42)CCCC31 (stereo not given) was read as TRHR ag inactive, D1 ag inactive, TRHR PAM inactive, D1 PAM inactive and D1 antagonist inactive.
`CC1CCCCN1C(=O)c1ccc(Br)o1` (stereo not given) gave TRHR ag inactive, D1 ag inactive, TRHR PAM 32, D1 PAM inactive and D1 antagonist inactive.
Screening Cc1cccc(N2CCN(C(=O)c3nn(C)c4c3CSc3ccccc3-4)CC2C)c1 (stereo not given) returned TRHR ag inactive, D1 ag inactive, TRHR PAM inactive, D1 PAM inactive and D1 antagonist -46.
For CCOC(=O)c1c(C)[nH]c(C)c1S(=O)(=O)N(C)CC(=O)NCc1cccc(Br)c1 the results were TRHR ag inactive, D1 ag inactive, TRHR PAM inactive, D1 PAM inactive and D1 antagonist -36!.
CN1Cc2c(N3CCOCC3)nc3sc(C(=O)c4ccc(Br)cc4)c(N)c3c2CC1(C)C was read as TRHR ag inactive, D1 ag 33.9, TRHR PAM inactive, D1 PAM inactive and D1 antagonist -48.7.
For COc1ccc([N+](=O)[O-])cc1NS(=O)(=O)c1cc(C(=O)N2CCN(C)CC2)ccc1OC the results were TRHR ag inactive, D1 ag inactive, TRHR PAM inactive, D1 PAM inactive and D1 antagonist inactive.
`O=C(Nc1c2c(nn1-c1ccc(Cl)cc1)CS(=O)(=O)C2)c1ccc2c(c1)OCO2` gave TRHR ag inactive, D1 ag inactive, TRHR PAM inactive, D1 PAM inactive and D1 antagonist inactive.
For CCOc1ccccc1N(CC(=O)Nc1ccccc1C(=O)O)S(C)(=O)=O the results were TRHR ag inactive, D1 ag inactive, TRHR PAM inactive, D1 PAM inactive and D1 antagonist -44.5.
Cc1ccc2c(c1)c1c3n2CCN(C(=O)CN2CCN(C)CC2)C3CCC1 (stereo not given) was read as TRHR ag inactive, D1 ag inactive, TRHR PAM inactive, D1 PAM inactive and D1 antagonist inactive.
Screening O=C(CN1CCN(S(=O)(=O)N2CCOCC2)CC1)Nc1ccc(Cl)c(Cl)c1 returned TRHR ag inactive, D1 ag inactive, TRHR PAM inactive, D1 PAM inactive and D1 antagonist -49.4.
`O=C(c1ccccc1)c1cnc[nH]1` gave TRHR ag inactive, D1 ag inactive, TRHR PAM 30, D1 PAM inactive and D1 antagonist inactive.
Screening Cc1ccc(NS(=O)(=O)c2ccc3c(c2)CC(C)N3C(=O)C2CCC2)cc1Cl (stereo not given) returned TRHR ag inactive, D1 ag inactive, TRHR PAM inactive, D1 PAM inactive and D1 antagonist inactive.
For COc1ccc([C@H]2CC(=O)C=C(c3cccc(OC(F)(F)F)c3)C2)cc1 the results were TRHR ag inactive, D1 ag inactive, TRHR PAM inactive, D1 PAM inactive and D1 antagonist -30.
Screening CCCc1nc2nc(C)c(NS(=O)(=O)c3ccc(C)c(C)c3)c(=O)n2[nH]1 returned TRHR ag inactive, D1 ag inactive, TRHR PAM inactive, D1 PAM inactive and D1 antagonist inactive.
CCOC(=O)CSc1nc2sc3c(c2c(=O)n1-c1ccc(OCC)cc1)CCN(C)C3 was read as TRHR ag inactive, D1 ag 30, TRHR PAM inactive, D1 PAM inactive and D1 antagonist inactive.
Screening Cc1nnc(SCc2ccc(C(=O)O)cc2)s1 returned TRHR ag inactive, D1 ag inactive, TRHR PAM inactive, D1 PAM inactive and D1 antagonist inactive.
CC(C)c1ccc(OCC(=O)N(Cc2cccs2)C2CCS(=O)(=O)C2)cc1 (stereo not given) was read as TRHR ag inactive, D1 ag inactive, TRHR PAM inactive, D1 PAM inactive and D1 antagonist inactive.
Screening COc1c(Cl)cc(Cl)cc1CNCCSc1nnnn1C returned TRHR ag inactive, D1 ag inactive, TRHR PAM inactive, D1 PAM inactive and D1 antagonist inactive.
`Cc1c(NC(=O)CSc2nnnn2-c2ccc(O)cc2)c(=O)n(-c2ccccc2)n1C` gave TRHR ag inactive, D1 ag inactive, TRHR PAM inactive, D1 PAM inactive and D1 antagonist -46.7.
For O=C(Cc1ccc(NC(=O)N2CCCCc3ccccc32)cc1)NCc1ccccc1Br the results were TRHR ag inactive, D1 ag inactive, TRHR PAM inactive, D1 PAM inactive and D1 antagonist inactive.
CCOC(=O)c1[nH]c2ccccc2c1NC(=O)c1ccccc1F was read as TRHR ag inactive, D1 ag inactive, TRHR PAM inactive, D1 PAM inactive and D1 antagonist inactive.
